Assay outcomes: PubChem BioAssay, National Center for Advancing Translational Sciences (NCATS)
Pf growth 96h – P. falciparum growth inhibition at 96 hour, primary screen for plastid delayed-death inhibitors; P. falciparum luciferase reporter growth, 96 h; Potency, µM (highest dose often 28.7 µM), hits mostly inhibitors; 320,000 tested, 6.9% active; active = well fitted inhibition curve with a large enough effect; inconclusive = small, poorly fitted or top-dose-only effect, or another doubt; inactive = no such curve, though single readings can be large or run the other way
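Delayed-death screen, second-generation endpoint: infected erythrocytes, 2% hematocrit, 0.05% parasitemia final; 96 hours at 37 C, 5% CO2; luciferase detection reagent; luminescence decrease equals reduced growth.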
Pf growth 48h – P. falciparum growth inhibition at 48 hours (one generation); P. falciparum luciferase growth in erythrocytes, 48 h; Potency, µM (highest dose often 28.7 µM), hits mostly inhibitors; 310,000 tested, 5.9% active; active = well fitted inhibition curve with a large enough effect; inconclusive = small, poorly fitted or top-dose-only effect, or another doubt; inactive = no such curve, though single readings can be large or run the other way
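A one-generation exposure of luciferase-tagged malaria parasites in RPMI 1640/Albumax erythrocyte culture, 37 C and 5% CO2. Inhibition is inferred from decreased luminescence after adding detection reagent.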
NS1 inh – inhibitors of influenza NS1 protein function; 270,000 tested, 0.4% active; Potency, µM (doses to about 46.1 µM); also: actives are rising curves; nearly all actives have a fitted effect of over 50% in size
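S. cerevisiae expressing influenza A NS1, grown in glucose, washed, then diluted 1:100 into pH 6.0 -URA galactose medium with 23 nl compound. Growth recovery read as OD600; NS1-free strain serves as control.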
SARS PLpro yeast – SARS-CoV PLP inhibition in yeast; Potency, µM (doses to about 32.9 µM), actives largely listed as activators; S. cerevisiae expressing SARS-CoV PLpro, growth rescue; AID 485353; 330,000 tested, 0.19% active; also: nearly all actives have a fitted effect of over 55% in size
NS1 inh valid – validation of influenza NS1 protein function inhibitors. shares compounds with NS1 inh. influenza NS1 function cell assay, 15-point titration. activity change, negative = inhibition, % at 32.9 µM. 1,400 tested, under 10 active
Flu PR8 replic – reduces influenza A/PR/8/34 replication in MDCK cells; shares compounds with NS1 inh; MDCK infected influenza A/PR/8/34, virus titer TCID50; hits give low values; virus titer (log TCID50), log10 TCID50 at 5 µM; 95 tested, 30% active; call rule not given here
Hits are given with their value; – = inactive; ? = inconclusive; · = no result shown; ! = repeats disagree; [ ] = another dose, or the depositor's remark. An excerpt weighted towards active compounds, which were near 10% of everything screened. Unless noted, calls follow the shape of the full dose curve.

SMILES	Pf growth 96h	Pf growth 48h	NS1 inh	SARS PLpro yeast	NS1 inh valid	others
O=S(=O)(Nc1ccc(N2CCCCC2)cc1)c1ccccc1	–	–	?	–	?
Cn1c(CCN2CCCCC2)nc2cc(NS(=O)(=O)c3ccc(Cl)cc3)ccc21	–[5.75 µM]	2.1µM	0.89µM	–	–
Cc1nnc(NC2(C(F)(F)F)C(=O)Nc3c2c(=O)n(C)c(=O)n3C)s1 (configuration not stated)	?	–	?	–	–
O=C(C[n+]1cc(-c2ccc(Cl)cc2)n2c1CCCCC2)c1ccccc1	?	?	–	–	·
COc1ccc(NS(=O)(=O)c2cccc(C(=O)N/N=C/c3cn(-c4ccccc4)nc3-c3ccccc3)c2)cc1	–	?	–	–	·
COc1cccc(C(=O)Nc2ccccc2-c2ccccc2)c1	–	?	·	–	·
COc1ccc(OC)c(NC(=O)c2ccccc2NS(=O)(=O)c2cccc3cccnc23)c1	–	?	14.1µM	–	–
CCC(C)NC(=O)c1ccc2c(c1)S(=O)(=O)c1ccccc1C2=O (configuration not stated)	–	–	–	–	·
CC(OC(=O)CCCCCN=C1NS(=O)(=O)c2ccccc21)C(=O)Nc1cc(Cl)cc(Cl)c1 (configuration not stated)	–	–	12.6µM	–	–
Cc1c(NC(=O)OCCNC(=O)COc2ccc(Cl)cc2Cl)sc(=S)n1C	?	–	?	–	–
Cc1cc2cc(CNS(=O)(=O)c3ccc4ccccc4c3)ccc2n1C	?	?	10µM	–	–
Nc1cc(=O)[nH]c(SCC(=O)Nc2ccc(Cl)c(Cl)c2)n1	·	–	2.51µM	–	–
O=C(N/N=C/c1cccc(O)c1)c1ccc(COc2ccccc2Br)cc1	?	–	?	–	?
CS(=O)(=O)N1CCc2cc(-c3csc(NC(=O)Cc4ccccc4)n3)ccc21	–	–	10µM	–	–
Cc1ccc(CNC(=O)CN2CCN(c3ccc(F)cc3)CC2)cc1	–	–	–	–	·
Cc1cc(C)cc(NC(=S)NCc2cccn2C)c1	?	?	10µM	–	–
Cc1cc(C(=O)O)cc(S(=O)(=O)Nc2ccccc2C(=O)NC(C)c2ccccc2)c1C (configuration not stated)	–	–	7.9µM	–	–
Cc1cc(C)c(S(C)(=O)=O)c(Oc2ccccc2C)n1	–	?	1µM	–	–
CN1[C@@H]2CC(OC(=O)[C@@H](CO)c3ccccc3)C[C@@H]1[C@H]1O[C@H]12 (some centres not stated)	?	–	–	·	·
COc1cccc(OC)c1C(=O)N1CCN(C(=O)c2ccc(-c3ccccc3)cc2)CC1	?	?	–	–	·
Cc1c(C(=O)O)oc2ccc(S(=O)(=O)NCCC3=CCCCC3)cc12	?	?	10µM	–	–
O=[N+]([O-])c1ccc(/C=N/NC2=NS(=O)(=O)c3ccccc32)cc1	–	–	·	–	·
COc1ccc(-n2c(SCC(=O)Nc3ccc4c(c3)OCO4)nc3ccccc3c2=O)cc1	–	?	22µM	–	–
O=C1NC(=O)C(c2ccccc2[N+](=O)[O-])=C1Nc1ccc(O)c(Cl)c1	?	–	35µM!	–	–
NC(=S)N/N=C/c1cc([N+](=O)[O-])ccc1OCCOc1ccccc1	–	·	–	–	·
SMILES	Pf growth 96h	Pf growth 48h	NS1 inh	SARS PLpro yeast	NS1 inh valid	others
Cc1cc(NC(=O)CSc2nc3cc4c(cc3c(=O)n2CCc2ccccc2)OCO4)no1	?	–	13µM	–	–
N#CC1=C(S)N=C(N)C(c2nc(-c3ccccc3)cs2)C12CCCCC2 (configuration not stated)	–	·	11µM	–	–
COc1cc(C(c2c(C(=O)O)[nH]c3ccccc23)c2c(C(=O)O)[nH]c3ccccc23)ccc1OCc1ccccc1	13µM	–	6.3µM	–	–
Nc1nc2c(ncn2[C@@H]2O[C@H](CO)[C@@H](O)[C@@H]2O)c(=[SH+])[nH]1.O=[N+]([O-])c1ccc(O)[c]([Hg])c1	·	·	–	·	·
Cn1cccc1CC(=O)N/N=C/c1ccc(Cl)c([N+](=O)[O-])c1	–	?	–	–	·
COc1ccc2[nH]c3c(c2c1)CCNC3	–	–	18µM	–	–
Cc1ccccc1-c1ncc(CN2CCC(CO)(CCCc3ccccc3)CC2)cn1	?	?	–	–	·
COc1ccc(-c2csc(NC(=O)c3ccc(S(=O)(=O)N4CCc5ccccc5C4)cc3)n2)c(OC)c1	?	–	12.6µM	–	–
CCC1c2ccc(C)n2CCN1C(=O)Nc1ccccc1OC (configuration not stated)	–	?	15.8µM	–	–
O=C(O)CNc1nc(-c2ccccc2)nc2c1oc1ccccc12	–	–	–	–	·
O=C(CSc1nnc(-c2c[nH]c3ccccc23)o1)N1c2ccccc2CCc2ccccc21	–	?	4µM	–	?
Cc1ccc(S(=O)(=O)NC2CC(C)(C)NC(C)(C)C2)c(C)c1C	–	–	–	–	·
O=C1CCCC/C1=C\Nc1ccc(O)cc1	·	?	?	–	–
CC(C)CN(C[C@@H](OP(=O)(O)O)[C@H](Cc1ccccc1)NC(=O)O[C@@H]1CCOC1)S(=O)(=O)c1ccc(N)cc1	–	–	·	·	·
COCCN(Cc1cc2cccc(C)c2n2nnnc12)C(=O)C(F)(F)F	–	–	–	–	·
O=C(CSc1nnc(Nc2ccccc2)s1)Nc1cccc(S(=O)(=O)N2CCCCC2)c1	–	?	11µM	–	?
CCC1CCC/C1=N\NC(=O)c1ccoc1C (configuration not stated)	–	–	–	–	·
CSCC[C@H](NC(=O)C1CCN(S(=O)(=O)c2ccccc2)CC1)C(=O)NC1CC1	–	–	–	–	·
CSc1ncccc1C(=O)OCC(=O)Nc1ccc2c(c1)OCO2	–	–	·	–	·
CC(C)(C)N=Cc1c(O)ccc2oc3c(c12)CCCC3	–	–[0.00184 µM]	–	–	·
Cc1ccc(-c2nnc(NCc3nc4ccccc4[nH]3)c3ccccc23)cc1S(=O)(=O)N(C)C	?	13µM	5.6µM	–	–	Flu PR8 replic=7.5
COc1ccc(-n2nc3c(c2NC(=O)c2ccc(Br)o2)CS(=O)(=O)C3)cc1	?	–	–	–	·
O=S(=O)(/N=C(/Nc1cccc2ccccc12)c1ccccc1)c1cccs1	12µM	?	14µM	–	–
NS(=O)(=O)c1ccc(CNC(=O)c2ccc3c(c2)OCO3)cc1	·	·	·	–	·
O=C(Nc1nc(-c2ccccc2)cs1)C1CCCN(S(=O)(=O)c2ccccc2)C1 (configuration not stated)	?	·	11.2µM	–	–
SMILES	Pf growth 96h	Pf growth 48h	NS1 inh	SARS PLpro yeast	NS1 inh valid	others
Cc1cc(Oc2ccc(-c3ccccc3)cc2)nc(N2CCOCC2)n1	?	?	–	–	·
Cc1cc2cc(CNC(=O)c3ccc(S(=O)(=O)N(C)C)cc3)ccc2n1C	?	?	11µM	–	–
COc1ccc(C(=O)C(C)OC(=O)c2nc3nccc(C)n3n2)cc1 (configuration not stated)	–	–	·	–	·
Cc1ccc(-c2cn(CCC(=O)O)c(-c3ccc(Cl)nc3)n2)cc1	–	–	·	–	·
NS(=O)(=O)c1ccc(-c2ccc([As](=O)(O)O)cc2)cc1	·	·	–	·	·
CN(C)S(=O)(=O)c1ccc(N2CCCC2)c(C(=O)Nc2nc3c(ccc4ccccc43)s2)c1	13.1µM	?	14.1µM	–	–
